Whole data set: some 59,000 sequences, median the read-out near -0.00055, cut for the lowest 2% near -2. The sample as a whole holds a higher share of the lowest values than the screen did.

This experiment in a line: Identification of proteins required for the processing of the EWS-FLI1 nascent transcript.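 Also: robust z of luciferase light less the median z of siRNAs with the same seed.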 Conditions: TC32 Ewing sarcoma NR0B1-luc vs CMV-luc (EWS-FLI1 target promoter against control promoter), 48 h; screened at 20 nM (by protocol). In short, it runs like this: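 Genome-wide siRNA screen (Ambion v4.1, three siRNAs per gene, 20 nM final, RNAiMax) in Ewing sarcoma TC32 cells carrying NR0B1-promoter or CMV-promoter luciferase; OneGlo luciferase read 48 h post-transfection. Data normalized, z-score-MAD transformed and seed-adjusted.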
For the sequence AUCGGCAUUAAGAAUGUAG against EIF3L, the seed-corrected z-score was -0.237. UAGAAUUUCUCGUACAACC against RALGPS1 came in with a seed-corrected z-score of 0.75. UAAUUGUCAUUACUAAGUG against SLC17A6: the seed-corrected z-score worked out at -0.508. Take UCUCCGUCCACAUUUGUUG against NTRK1: the seed-corrected z-score is 0.0167.

In turn, UAGGUUGUGACUGGUGGUG against ARID5A had a seed-corrected z-score of -3.43. UUUCUUAGAAAUGAGGUGA against OVOL1 gave a seed-corrected z-score of -0.287. In the case of AUUGUAACGGGUUUUGUUC against CHRNB4, the seed-corrected z-score was found to be -0.325.

UCCGUGCACAUCUUAUAGG against HMG20B: the seed-corrected z-score was 0.0817.

With UUCUUUGCCUCGCUUAUUC against OLFML2B, the seed-corrected z-score is 0.806. The sequence AUGGUUGCGGUAGAAGACG against PHYHIP displayed a seed-corrected z-score of 0.484.

UGUUGAGUAGGUCCGUUCC against EPHA7 showed a seed-corrected z-score of 0.58. Consider AAUAAGACUCCUAAAAUCC against OR2A25, for which the seed-corrected z-score was -2.04. The sequence AAUGAAAUAGUGCUGUUUG against KCTD1 registered a seed-corrected z-score of 0.318. The value for UCAGUUUGGAAUGAGGAGG against LOC345051 was -0.469; that for AAUUCGAUUAGAGAGUGUC against SENP5 was 0.00396. As to UUCGUUCAGUGGGUUGUCC against SYNGR1, the seed-corrected z-score was -0.497. The sequence UCAGUGCACGCAACUGUGU against TNXB returned a seed-corrected z-score of 0.0625. For the sequence UACCUUUUAUCCUGGGUUG against LOC285423, the seed-corrected z-score is -2.09. Regarding UGAGCUCUGAGAAUUGAGG against POM121, the seed-corrected z-score was 0.483. In turn, AAUAGUUAUUUUGUUGAGC against C6orf52 returned a seed-corrected z-score of -0.622. The sequence UCUGCUUGGAAAUAUCUCG against GRSF1 returned a seed-corrected z-score of -4.11. Then UAUCUUGAGAGGUGCCUCC against THRAP3, with 1.

As to ACUAAUACUAAAUUCAACC against CSDE1, the seed-corrected z-score is 1.52. The value for UUUGGAGCUACCACCCGAC against MRPL27 was 0.314. Sequence UAUGGACCCAUCAUACUGG against CADM4 yielded a seed-corrected z-score of 0.833. For GAAUGUAGCAAAUGAGUCG against MT1H, the seed-corrected z-score is 0.588. Then UGAGGUCCACGAUAUCUAG against PYDC1, with 0.555; and UCAGGUAGAGCAUAGCUUG against SPX, with -1.13. The sequence AACAGGACAAUUUUAGCAC against OR1L1 displayed a seed-corrected z-score of -2.6.

The sequence UCAUAGUUGAGCAAGGUGG against AOC3 had a seed-corrected z-score of -0.116. In the case of UUCUUUCACGCUUAGUUUC against LOC729978, the seed-corrected z-score was found to be 0.995. UUACGGUACUUGGUCUCGC against NRAP gave a seed-corrected z-score of -1.11.

For AACAUAGCUAAAGUUGUUG against SLC16A5, the seed-corrected z-score is -3.24. UAAGCACGAACAGUUAUAG against USP47 gave a seed-corrected z-score of 0.264.

On to UAUGCACAAAGUUUGUGGG against CDC42SE2, for which the seed-corrected z-score is -0.65. In the case of UGCUGUAUCCUCUAUAUCC against RFX5, the seed-corrected z-score is -0.0572.

With UAGAGCACAGGAUAGAACC against RAP1GAP, the seed-corrected z-score stood at 0.295. UCUUGCUCCAAACCUGCUC against KLHL34 showed a seed-corrected z-score of -0.143. In turn, UCUGUAAACAGCUUGAUGA against GLP1R displayed a seed-corrected z-score of -0.289.

On to AUGCGAACCUCAUAGGUGG against SNX12, for which the seed-corrected z-score turned out to be -0.364. Then UUCUUUUGACUCUUAGUCC against CLEC4C, with -2.28. UCCUCCCUAACAAAUAGGC against NUDT16 gave a seed-corrected z-score of -0.295. The value for UCUGGGAAAACAUGGUUGU against DUBR was -1.17; that for UAAUGUCCCAAUCGUAUUG against UXS1 was 0.872; that for UCUACAUCAAUCAAAUAUC against DUSP11 was 1.23.

For UUAUUGCAGAUCUGGAUCC against CYP2C9, the seed-corrected z-score was -2.3. AUGGUGGUAAUUACGCUGC against SLCO5A1 had a seed-corrected z-score of -0.993. UUGUAGUACAUUAACCUUG against ANKRD26: the seed-corrected z-score was 0.963. In the case of UAUUGUUCCGUCAUGCACU against PTGDS, the seed-corrected z-score is 0.165.

The sequence UUGGAAUCAGUCAUGCUCA against SFTPD gave a seed-corrected z-score of 0.0218. UCACGGUCAACAAAGUAGG against BRINP1 registered a seed-corrected z-score of -2.87. On to UGCUGCAUGACAUCCACCC against SORBS3, for which the seed-corrected z-score was 0.835. In turn, UUAAUCACCUUGUCGUUGC against ALDH3A1 came in with a seed-corrected z-score of -0.669. The sequence AAGCUUUAUACUUUCCACC against OR7G3 displayed a seed-corrected z-score of -0.496.

UCGUUGAUCACAAUUAGCU against ADAM11 returned a seed-corrected z-score of 0.436. Then UGUGGAUUCGCAUUCGUGC against WNT10B, with -0.172; and UGUUGUACCACUGUCAGAG against PPM1G, with -0.406. UCCAGUAAAAGGCUGAGCG against LGI1 returned a seed-corrected z-score of -3.39.

AAAGUAAUAGAAGUGUUUG against MOB3B displayed a seed-corrected z-score of 0.429.

Sequence UAGGCAUCCGUAUCCCUGC against FAM131B showed a seed-corrected z-score of 0.847. As to UACUAGGUACGAACCGUCC against PPTC7, the seed-corrected z-score is -0.527. Take UAUAAAUCAACGGAUUCAG against OR5I1: the seed-corrected z-score is 0.416.

UAAUUUCAGAGUAUGUCCG against PCDHAC2 showed a seed-corrected z-score of -0.214.

As for UUCGAAUAGUAGAAAGUCG against ABCB5, the seed-corrected z-score is 0.0668. AUCUUUCCCAGGUUUUUCG against ZNF669: the seed-corrected z-score is -2.19. For UGUCAUCCCAUCAAUGACU against PPIC, the seed-corrected z-score was -0.679.

The values above are taken from PubChem BioAssay AID1159506 (National Center for Advancing Translational Sciences (NCATS), 2015).
